Screen size: about 5,500 compounds; about 2,000 (36%) were called active. Inconclusive results (about 18%) are left out. Cut-off read from the data, not from the text of the source: active = normalized growth mostly below about 0.91 (no sharp cut-off); inconclusive = no clear call, values can overlap the other calls; inactive = mostly above about 0.92. The list shows a part of the results.
Test: chemical genetic growth profiling, strain panel (AID 1159580);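 note: tested at 20 µM; growth read once vehicle control cultures reached saturation at 30 °C; 1 = growth at the plate median or of vehicle wells; lower values mean less growth of the strain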
Conditions: S. cerevisiae deletion strains, growth OD

Measured: normalized growth

CC(=O)O[C@]1(C(C)=O)CCC2C3C=C(Cl)C4=CC(=O)[C@@H]5C[C@@H]5[C@]4(C)C3CC[C@@]21C (some centres undefined)
inactive: locus YAL021C, strain ccr4, hits give low values 1.06 | locus YAL026C, strain drs2, hits give low values 1.02 | locus YAL030W, strain snc1, hits give low values 1.01 | locus YBL061C, strain skt5, hits give low values 1.01 | locus YBR009C, strain hhf1, hits give low values 0.973 | locus YBR023C, strain chs3, hits give low values 1 | locus YBR171W, strain sec66, hits give low values 1.02 | locus YBR231C, strain swc5, hits give low values 1.03 | locus YBR279W, strain paf1, hits give low values 0.997 | locus YCL011C, strain gbp2, hits give low values 0.99 | locus YCL016C, strain dcc1, hits give low values 0.992 | locus YCL061C, strain MRC1, hits give low values 1.02 | locus YCL069W, strain vba3, hits give low values 1.01 | locus YCR088W, strain abp1, hits give low values 1.01 | locus YDL005C, strain med2, hits give low values 1 | locus YDL040C, strain nat1, hits give low values 1.01 | locus YDR001C, strain nth1, hits give low values 1.01 | locus YDR069C, strain doa4, hits give low values 1.04 | locus YDR137W, strain rgp1, hits give low values 0.968 | locus YDR159W, strain sac3, hits give low values 0.946 | locus YDR195W, strain ref2 1.05 | locus YDR297W, strain sur2, hits give low values 1.02 | locus YDR334W, strain swr1, hits give low values 1 | locus YDR335W, strain msn5, hits give low values 1.01 | locus YDR392W, strain spt3, hits give low values 0.861 | locus YEL003W, strain gim4, hits give low values 1.02 | locus YEL037C, strain rad23, hits give low values 1.02 | locus YEL061C, strain CIN8 (second series), hits give low values 1.01 | locus YER015W, strain faa2, hits give low values 1 | locus YER016W, strain bim1, hits give low values 1.01 | locus YER111C, strain swi4, hits give low values 1.02 | locus YER155C, strain BEM2 (second series), hits give low values 1.05 | locus YFR010W, strain ubp6, hits give low values 1.03 | locus YGL167C, strain pmr1, hits give low values 1.03 | locus YGL173C, strain kem1, hits give low values 1.02 | locus YGL227W, strain vid30, hits give low values 0.997 | locus YGL240W, strain doc1, hits give low values 1.02 | locus YGL253W, strain hxk2, hits give low values 0.973 | locus YHR013C, strain ard1, hits give low values 1.03 | locus YHR027C, strain rpn1, hits give low values 1.01 | locus YHR030C, strain SLT2, hits give low values 1.03 | locus YHR079C, strain IRE1, hits give low values 1.02 | locus YHR142W, strain chs7, hits give low values 0.988 | locus YJL092W, strain hpr5, hits give low values 1.02 | locus YJL095W, strain BCK1 (second series), hits give low values 1.02 | locus YJL095W, strain BCK1, hits give low values 1.02 | locus YJL115W, strain asf1, hits give low values 1.01 | locus YJL129C, strain trk1, hits give low values 1.01 | locus YJL154C, strain vps35, hits give low values 1.01 | locus YJL164C, strain tpk1, hits give low values 0.992 | locus YJL166W, strain qcr8, hits give low values 1.02 | locus YJR066W, strain TOR1, hits give low values 0.997 | locus YKL160W, strain elf1, hits give low values 1.01 | locus YKR026C, strain gcn3, hits give low values 1.01 | locus YKR091W, strain srl3, hits give low values 1.01 | locus YLL001W, strain dnm1, hits give low values 1.02 | locus YLL026W, hits give low values 1.01 | locus YLL041C, strain sdh2, hits give low values 1.01 | locus YLR027C, strain aat2, hits give low values 1.02 | locus YLR113W, strain HOG1, hits give low values 1.03 | locus YLR221C, strain rsa3, hits give low values 0.982 | locus YLR258W, strain gsy2, hits give low values 1.01 | locus YLR262C, strain YPT6 (second series), hits give low values 0.977 | locus YLR320W, strain mms22, hits give low values 0.979 | locus YLR342W, strain FKS1, hits give low values 1.01 | locus YLR357W, strain rsc2, hits give low values 0.999 | locus YLR370C, strain arc18, hits give low values 1.02 | locus YLR384C, strain iki3, hits give low values 1.01 | locus YML120C, strain ndi1, hits give low values 1.02 | locus YMR058W, strain fet3, hits give low values 1.02 | locus YMR125W, strain sto1, hits give low values 1.02 | locus YMR129W, hits give low values 1.01 | locus YMR205C, strain PFK2, hits give low values 0.991 | locus YMR231W, strain pep5, hits give low values 1.01 | locus YNL071W, strain lat1, hits give low values 0.963 | locus YNL183C, strain NPR1, hits give low values 0.986 | locus YNL209W, strain ssb2, hits give low values 0.999 | locus YNL248C, strain rpa49, hits give low values 1.01 | locus YNL322C, strain KRE1 (second series), hits give low values 1.01 | locus YNR049C, strain mso1, hits give low values 1 | locus YOR001W, strain rrp6, hits give low values 1.03 | locus YOR070C, strain gyp1, hits give low values 1 | locus YOR080W, strain dia2, hits give low values 1.02 | locus YOR083W, strain WHI5, hits give low values 0.983 | locus YOR106W, strain vam3, hits give low values 1.01 | locus YOR231W, strain MKK1, hits give low values 1.02 | locus YOR265W, strain rbl2, hits give low values 1.02 | locus YOR270C, strain vph1, hits give low values 0.954 | locus YOR290C, strain snf2, hits give low values 0.995 | locus YPL051W, strain arl3, hits give low values 1.01 | locus YPL078C, strain atp4, hits give low values 1.01 | locus YPL106C, strain sse1, hits give low values 1.04 | locus YPL240C, strain hsp82, hits give low values 1.02 | locus YPL256C, strain CLN2, hits give low values 1.03
